Source: PubChem (several laboratories)
BoNT-A LC inh2 – inhibitors of Botulinum neurotoxin A light chain protease | inhibition, % at 10 µM | hit rate 0.17% among 360,000 | multiplex microsphere protease substrate cleavage, flow cytometry
VHR inh abs – DUSP3 (human) phosphatase inhibition; P51452; recombinant VHR phosphatase, pNPP absorbance; inhibition, % at 13.3 µM; hit rate 0.52% among 290,000; AID 1654; in the data active = inhibition above about 50%
MazF activator – activators of E. coli MazEF toxin-antitoxin RNase; AID 504720; hit rate 0.32% among 350,000; activation, % at 20 µM; FAM/BHQ RNA-DNA oligo cleavage fluorescence, 5 h; P0AE70; in the data active = activation above about 50%
Anthrax LF prot – inhibitors of Bacillus anthracis lethal factor protease; multiplex microsphere protease cleavage assay, LF; inhibition, % at 10 µM; hit rate 0.12% among 360,000
Target sequence (P15917 whole entry, looked up): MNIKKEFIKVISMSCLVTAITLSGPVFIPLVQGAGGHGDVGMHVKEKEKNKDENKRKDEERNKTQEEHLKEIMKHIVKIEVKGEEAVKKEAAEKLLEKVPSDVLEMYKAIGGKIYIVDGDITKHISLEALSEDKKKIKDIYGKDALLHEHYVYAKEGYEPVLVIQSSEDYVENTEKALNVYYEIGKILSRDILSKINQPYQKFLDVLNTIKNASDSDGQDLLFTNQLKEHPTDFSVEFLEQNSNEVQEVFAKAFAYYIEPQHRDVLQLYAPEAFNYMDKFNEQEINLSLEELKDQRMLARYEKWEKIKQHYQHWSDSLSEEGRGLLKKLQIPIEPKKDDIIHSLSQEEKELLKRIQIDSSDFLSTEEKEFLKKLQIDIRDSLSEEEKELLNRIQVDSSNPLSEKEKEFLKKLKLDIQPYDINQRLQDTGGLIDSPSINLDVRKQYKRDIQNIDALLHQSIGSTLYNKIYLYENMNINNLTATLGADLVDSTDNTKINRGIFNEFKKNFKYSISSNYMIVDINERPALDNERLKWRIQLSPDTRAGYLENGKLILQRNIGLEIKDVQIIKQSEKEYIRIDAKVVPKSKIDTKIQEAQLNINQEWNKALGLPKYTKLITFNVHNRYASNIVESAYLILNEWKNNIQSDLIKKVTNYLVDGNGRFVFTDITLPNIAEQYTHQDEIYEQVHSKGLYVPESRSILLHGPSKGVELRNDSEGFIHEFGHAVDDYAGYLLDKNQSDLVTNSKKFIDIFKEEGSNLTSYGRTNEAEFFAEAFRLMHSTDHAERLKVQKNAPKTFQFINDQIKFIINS
Bead autofluor – counter-screen for toxin protease inhibitors: compound fluorescence. compound autofluorescence counterscreen, microsphere flow cytometry; active compounds read high. fluorescence intensity (test concentration not listed). hit rate 3.1% among 360,000; in the data active = fluorescence intensity above about 16000; inconclusive = no clear call, values can overlap the other calls
BoNT F protease – inhibitors of Botulinum neurotoxin F light chain protease; Multiplex microsphere protease cleavage assay, flow cytometry; AID 588497; inhibition, % at 10 µM; hit rate 0.22% among 360,000; in the data active = inhibition above about 35%, passing the limit was not always enough; inconclusive = no clear call, values can overlap the other calls
Numbers stand for hits; 0 = inactive; ? = inconclusive; - = not tested or not shown; + = active, no number; ! = not confirmed by another sample. Only some compounds are listed: those with a hit (about 4% of all), similar ones and a draw of the others. Rule as the data show it, unless noted: active = inhibition above about 30%; inconclusive = no clear call, values can overlap the other calls; inactive = below that.

SMILES | BoNT-A LC inh2 | VHR inh abs | MazF activator | Anthrax LF prot | Bead autofluor | BoNT F protease
COc1ccc(S(=O)(=O)Nc2nccs2)cc1OC | 0 | 0 | 0 | 0 | 0 | 0
O=C1CCCC(O)=C1N=Nc1c(Cl)cc(C(F)(F)F)cc1Cl | 0 | 0 | 0 | 83 | 0 | ?
O=c1[nH]c(CN2CCN(C/C=C/c3ccccc3)CC2)nc2ccccc12 | ? | 0 | 0 | 0 | 21675 | 0
Cc1nc2ccccc2cc1C(=O)N/N=C/c1cccs1 | 0 | 0 | 0 | 0 | 0 | 38
CCCCNC(=O)Nc1cc(C(F)(F)F)c[nH]c1=O | 0 | 0 | 0 | 0 | 24583 | 0
O=C(NCCN1CCCc2ccccc21)C1CCC(=O)N(CCc2ccccc2)C1 (stereo not drawn) | 0 | 0 | 0 | 0 | 0 | 0
CC(C)(C)C1CCc2onc(C(=O)Nc3cnn(Cc4ccc(F)cc4)c3)c2C1 (stereo not drawn) | 0 | 0 | 0 | 0 | 18196 | 0
COc1ccc(NS(=O)(=O)c2ccc(-c3cnc(C4CC4)o3)cc2)cc1OC | 0 | 52 | 0 | 0 | 0 | 0
Cc1ccc([N+](=O)[O-])cc1S(=O)(=O)Nc1ccc(OCC(=O)N2CCOCC2)cc1 | 0 | 0 | 0 | 0 | 0 | 0
COc1ccccc1/C=C/CN1CCNC(=O)C1CC(=O)NCCc1cnccn1 (stereo not drawn) | 0 | 0 | 0 | 0 | ? | 0
CCOC(=O)c1ccc(NC(=O)Cn2cccc2)cc1 | 0 | 0 | 0 | 0 | 22123 | 0
CCCCn1c(SCC(=O)NCc2ccco2)nc2c1c(=O)n(C)c(=O)n2C | 0 | 0 | 0 | 0 | 0 | 0
C=Cc1c(C)c2cc3[nH]c(cc4nc(cc5nc(cc1[nH]2)C(C)=C5CCC(=O)O)C(CCC(=O)O)=C4C)c(C)c3C=C | 43! | - | 0 | 0 | 0 | 0
COc1ccc(CN(C)[C@H]2C[C@H]3c4[nH]c5ccccc5c4CCN3C[C@H]2[C@H](C)O)cc1 | 0 | - | 0 | 0 | 0 | 0
Cc1cc(=O)n(Cc2ccco2)c(=S)[nH]1 | 0 | - | 0 | 0 | 0 | 0
Cc1ccc(OCC2Cn3c(nc4c3c(=O)[nH]c(=O)n4C)O2)cc1 (stereo not drawn) | 0 | 0 | 0 | 0 | 20012 | 0
Cc1nnsc1NC(=O)OCc1ccc(Cl)cc1Cl | 0 | 0 | 0 | 0 | 0 | 0
CCOc1ccc(/C(O)=C2/C(=O)C(=O)N(CCOCCO)C2c2ccc(F)cc2)cc1 (stereo not drawn) | 0 | 0 | 0 | 0 | 0 | 0
CCc1cccc(NC(=O)Cn2cccc2)c1 | 0 | 0 | 0 | 0 | 23986 | 0
COc1cccc(NCc2cc(=O)oc3cc(-c4ccccc4)c(O)cc23)c1 | 0 | 0 | 0 | 0 | 0 | 0
CSc1ccccc1C(=O)NCc1ccc2c(c1)OCO2 | 0 | 0 | 0 | 0 | 20402 | 0
COc1ccccc1C(CCN(Cc1ccccc1)C(C)=O)c1ccco1 (stereo not drawn) | 0 | 0 | 0 | 0 | 0 | 0
CC1=CCC(C(=O)O)(C(=O)N/N=C/c2cccnc2)C(c2ccccc2)C1 (stereo not drawn) | 0 | 0 | 0 | 0 | 0 | 0
CCOC(=O)c1nnn(-c2nonc2N)c1CN1CCCC1 | 0 | 0 | 0 | 0 | 0 | 0
CC[n+]1c(C)sc2sc3ccccc3c21 | - | 0 | - | - | - | -
SMILES | BoNT-A LC inh2 | VHR inh abs | MazF activator | Anthrax LF prot | Bead autofluor | BoNT F protease
N#C/C(=C\c1ccc(C(=O)O)cc1)S(=O)(=O)c1cc(Br)ccc1Br | 0 | 0 | 0 | 0 | 0 | 0
CN(C)S(=O)(=O)N1CCc2ccccc21 | 0 | 0 | 0 | 0 | 0 | 0
CN(C)C(=O)COC(=O)c1cc(Cl)cc(Cl)c1N | 0 | 0 | 0 | 0 | 0 | 0
CCC(C)c1ccc(N2C(=O)NC(=O)/C(=C/c3cccn3CCOc3ccc(C)cc3)C2=O)cc1 (stereo not drawn) | 0 | 0 | 123.8 | 0 | 0 | 0
O=[N+]([O-])c1ccc(Nc2ccccc2O)c2nonc12 | 0 | 0 | 232 | 0 | 0 | ?
CCOC(=O)c1nnc(-c2ccccc2)nc1NCc1ccccc1 | 0 | 0 | 0 | 0 | 24408 | 0
Cc1cc(C)n(/N=C/c2ccc(C(C)C)cc2)c(=O)c1C#N | 0 | 51 | 0 | 0 | 0 | 0
CCOC(=O)C1=C(O)CCn2c1nc1ccccc12 | 0 | 0 | 0 | 0 | 19422 | 0
CC(C)(C)NC(=O)c1ccc2nccnc2c1 | 0 | 0 | 0 | 0 | 16956 | 0
Cc1nn(CC(N)=O)c(=O)c2ccccc12 | 0 | 0 | 0 | 0 | 0 | 0
Cc1nn(Cc2ccc(F)cc2)c(C)c1NC(=O)c1cnn2c1NC(c1cccs1)CC2C(F)(F)F (stereo not drawn) | 0 | 0 | 0 | 0 | 22509 | 0
O=C(Cc1ccccc1)Nc1c2c(nn1-c1cccc(Cl)c1)CS(=O)(=O)C2 | 0 | 0 | 0 | 0 | 20201 | 0
Cc1ncoc1C(=O)Nc1cccc(Cl)c1C | 0 | 0 | 0 | 0 | 23395 | 0
CCC(C)[C@H](NC(=O)NCc1ccccn1)C(=O)OC (stereo partly drawn) | 0 | 0 | 0 | 0 | 16131 | 0
O=C(C1CCCO1)N1CCN(S(=O)(=O)c2ccccc2)CC1 (stereo not drawn) | 0 | 0 | 0 | 0 | 22925 | 0
O=C(CCN1CCc2ccccc2C1)Nc1cccc(F)c1 | 0 | 0 | 0 | 0 | 0 | 0
Cc1ccc(-n2ncc3c(=O)n(CC(=O)NCc4ccco4)cnc32)cc1 | 0 | 0 | 0 | 0 | 0 | 0
COc1cccc2cc(C(=O)OCc3ccccc3)c(=O)oc12 | 0 | 0 | 0 | 0 | 0 | ?
CCOC(=O)c1nnn(-c2nonc2N)c1CNC(C)C | ? | 0 | 0 | 0 | 21205 | 0
COC(=O)C1=C(N)Oc2cc(C)n(Cc3ccncc3)c(=O)c2C1c1cccnc1 (stereo not drawn) | 0 | - | 0 | 0 | 0 | 0
CC1(C)NC(=O)N(CCCOc2ccc(Br)cc2Cl)C1=O | 0 | 0 | 0 | 0 | 23298 | 0
COc1ccccc1CNC(=O)c1ccc(CS(=O)(=O)c2ccccc2OC)o1 | 0 | 0 | 0 | 0 | 22833 | 0
COC(=O)CSc1nc2cc(OC)ccc2cc1C#N | 0 | 0 | 203 | 0 | 0 | 0
COc1ccc(OCC(O)CNC2CCCC2)cc1 (stereo not drawn) | 0 | 0 | 0 | 0 | 0 | 0
O=C(c1cccn2c(=O)c3ccccc3nc12)N1CCN(c2ccccn2)CC1 | 0 | 0 | 0 | 0 | 23291 | 0
SMILES | BoNT-A LC inh2 | VHR inh abs | MazF activator | Anthrax LF prot | Bead autofluor | BoNT F protease
CCOC(=O)N1CCN(C(=O)CCCN2C(=O)CSc3nc(C)cc(C)c32)CC1 | 0 | 51.0 | 0 | 0 | 0 | 0
Cc1ccc(C(=O)N(CC(=O)NC2CCCC2)c2ccccc2Cl)s1 | 0 | 0 | 0 | 0 | 0 | 0
CCc1cc2cc3c(cc2nc1SCC(=O)Nc1c[nH]c(=O)[nH]c1=O)OCO3 | 0 | 0 | 0 | 0 | 0 | 0
CC1CCN(CCCNC(=O)c2ccc(N3CCCC3=O)cc2)CC1 | 0 | 0 | 0 | 0 | 0 | 0
CC(=O)Nc1ccc(NC(=O)CSc2nnc3ccc(-c4cccnc4)nn23)cc1 | 0 | - | 0 | 0 | 0 | 0
COc1cc(C(=O)NCCC(=O)NC(C)C)cc(OC)c1OC | 0 | 0 | 0 | 0 | 0 | 0
O=C(NCCCc1ccccc1)C1CC(=O)N(c2ccc3c(c2)OCCO3)C1 (stereo not drawn) | ? | 0 | 0 | 0 | 20162 | 0
O=C(c1cccc(Cl)c1Cl)N1CCN(c2ccccn2)CC1 | ? | 0 | 0 | 0 | 16331 | 0
COc1ccc(CC(N)c2csc(NC(=O)Nc3ccccc3Cc3ccccc3)n2)cc1 (stereo not drawn) | 0 | - | - | 0 | 0 | 0
